Bioassay records as filed in PubChem BioAssay.
Compounds with a hit are over-represented: about 4.1% of the library has one in this group of screens.
TIM10 inh: growth inhibitors of isogenic TIM10 control yeast, primary screen, counter-screen for tim10-1 yeast inhibitor project, luminescence, uHTS; actives 1.4% (n = 330,000); AID 463195, 2010; inhibition, % at 10 µM; S. cerevisiae TIM10 strain growth, BacTiter-Glo luminescence, 24 h;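 active means inhibition of 40% or more at the single tested concentration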;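 further: wild-type TIM10 isogenic control strain grown at permissive 25 °C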
tim10-1 inh: growth inhibitors of tim10-1 mutant yeast, primary screen, luminescence, uHTS; S. cerevisiae tim10-1 ts strain growth, BacTiter-Glo, 24 h; inhibition, % at 20 µM; actives 2.2% (n = 330,000); AID 463190, 2010;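 active means inhibition of at least 40%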;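 further: mutant grown at 25 °C; 0% = DMSO wells with yeast and 100% = wells holding no yeast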
NLRP3 yeast inh: NALP3 inflammasome inhibitors in reconstituted yeast, primary screen, luminescence, uHTS; Yeast reconstituted NLRP3/ASC/caspase-1, beta-gal luminescence, 24 h; inhibition, % at 10 µM; actives 0.39% (n = 330,000);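 active means inhibition of 50% or more; inactive means inhibition below 50%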;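 further: plate controls were induced DMSO wells for no effect and uninduced yeast grown without galactose for full effect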
tim23-1 inh: growth inhibitors of tim23-1 mutant yeast, primary screen, luminescence, uHTS | S. cerevisiae tim23-1 growth, BacTiter-Glo luminescence, 24 h | actives 1.3% (n = 330,000) | inhibition, % at 20 µM;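 active means growth inhibition of the mutant yeast at or above 50%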;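 further: temperature-sensitive mutant grown at 25 °C; plate controls were DMSO-treated mutant yeast for no effect and medium wells lacking yeast for full effect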
NALP1 yeast inh: NALP1 inflammasome inhibitors in reconstituted yeast, colorimetric, S. cerevisiae, triplicate retest | S. cerevisiae NALP1/ASC/caspase-1 growth, X-gal OD620, 72 h | inhibition, % at 10 µM | actives 0.61% (n = 280,000) | AID 2071, 2009; in the data active means inhibition mostly above about 24%, no sharp cut-off; inactive means mostly below about 32%
tim10-1 confirm: growth inhibitors of tim10-1 mutant yeast, confirmation, single concentration, luminescence, S. cerevisiae; inhibition, % at 20 µM; actives 56% (n = 7,400); S. cerevisiae tim10-1 ts strain growth, BacTiter-Glo, 24 h; AID 463213, 2010; shares compounds with tim10-1 inh;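 active means inhibition of yeast growth at or above a set limit in either of two repeat tests at 20 µM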;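 further: tim10-1 mutant grown at permissive 25 °C to find synthetic lethal compounds; 0% = DMSO yeast wells and 100% = medium wells without yeast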
* = called active by the depositor; . = no result given.

SMILES	TIM10 inh	tim10-1 inh	NLRP3 yeast inh	tim23-1 inh	NALP1 yeast inh	tim10-1 confirm
Cc1ccc(OCCOc2cccc(Br)c2)c([N+](=O)[O-])n1	-2	54*	23	39	36	40*
CCCCCCOC(=O)Nc1ccc(S(=O)(=O)Nc2cccc([N+](=O)[O-])c2)cc1	7	-12	-5	-7	-32	.
S=C(Nc1cccc(Cl)c1)NC1CCCCC1	14	26	28	16	8	.
COc1cc(-c2nnc(COC(=O)CSc3cc(C)c4ccccc4n3)o2)cc(OC)c1OC	6	40*	5	18	14	17
CCCc1nnc(NC(=O)c2cc3ccccc3o2)s1	12	38	-4	7	7	.
COCC1CCN(C(=O)c2cc(COc3ccc4c(c3)CCCC4)on2)C1 (stereo not given)	12	40*	29	24	27*	20
COC(=O)[C@H]1C[C@H]1[C@@H](NC(=O)c1ccc[nH]1)c1ccccc1	-2	-7	27	1	.	.
COc1cc(/C=C2\SC(=S)N(NC(=O)c3ccccc3O)C2=O)ccc1O	31	44*	17	34	4	32*
O=C(CSc1ccc2ccccc2n1)Nc1ccc(N2CCOCC2)cc1	0	3	20	-2	3	.
CCn1c(Cn2nnc(-c3ccccc3)n2)nnc1SCC(=O)N1CCOCC1	8	4	15	8	-1	.
O=C(CN1C(=O)/C(=C/c2ccco2)SC1=S)NC1CCS(=O)(=O)C1 (stereo not given)	11	3	11	13	4	.
CCOc1ccc(CCNC(=O)COC(=O)c2nc3nc(C)cc(C)n3n2)cc1OCC	-8	-4	-11	-4	20	.
COC(CN(C(=O)CCl)C(C(=O)NC1CCCCC1)c1ccccc1C)OC (stereo not given)	39	43*	10	36	22	32*
CCOc1ccc(N2C(=O)C3ON(C)C(c4ccc([N+](=O)[O-])cc4)C3C2=O)cc1 (stereo not given)	-26	-12	-5	-10	.	.
O=C(CSc1nc2nc3c(cc2c(=O)n1-c1ccccc1)CCCC3)Nc1cccc2ccccc12	1	43*	0	12	26	9
Cn1c(=NC(=O)C(C)(C)C)sc2cccc(F)c21	-10	2	35	19	-1	.
CCOc1ccc(N(CC)S(=O)(=O)c2ccc3c(c2)n(C)c(=O)c(=O)n3C)cc1	-20	-17	-11	-21	-1	.
Cc1[nH]c2ccc3ncccc3c2c1C	11	12	1	9	35	.
Cc1ccc(S(=O)(=O)/N=C(/NC(=S)Nc2cccc(C)c2)c2ccccc2)cc1	18	38	14	14	-2	.
S=C(N/N=C/c1ccccc1Cl)Nc1cccc(Cl)c1Cl	25	41*	32	30	.	16
COc1ccc(CC(=O)O/N=C(\N)Cc2cccc3ccccc23)cc1OC	29	58*	-12	34	7	48*
CCOc1ccccc1N1CCN(C(=O)c2ccccc2)CC1	9	26	4	17	14	.
CC1CCc2nc(/C(C#N)=C/c3cccnc3)sc2C1 (stereo not given)	27	42*	24	12	15	30
CCN(CC)C(=O)c1[nH]cnc1C(=O)N[C@@H](Cc1ccccc1)C(=O)OC(C)(C)C	10	16	18	31	6	.
CCCn1nc(C(=O)Nc2ccc3nc(N4CCOCC4)sc3c2)ccc1=O	8	21	-3	18	.	.
CCOc1ccc(N(Cc2ccc(OC)cc2)C(=O)c2ccco2)cc1	9	44*	-2	24	14	20
CN1/C(=C\C(=O)Nc2ccc(Br)cc2)C(C)(C)c2ccccc21	39	46*	19	49	22	54*
CC(C)(C)n1nnnc1C(c1cccs1)N(Cc1ccccc1)Cc1cccnc1 (stereo not given)	15	22	-28	34	8	.
O=C(Nc1ccon1)c1cc2c(s1)CCCCCC2	33	52*	-32	43	-8	40*
